Records with an inconclusive call do not appear. Calls of active or inactive are those of the source. The rule behind the calls is not given here.
experiment: qHTS Assay for Inhibitors of Influenza NS1 Protein Function: Viral Replication TCID50; settings: Influenza virus replication in cells, at 10 µM, stronger effect = lower value
Source text: Influenza is a world-wide public health problem and emerging forms of the virus have the potential to cause a pandemic of equal or greater magnitude to the outbreaks recorded in 1918, 1957 or 1968. Vaccine development is proceeding and there also exist two classes of anti-influenza compounds. However these therapeutic modalities are neither fully effective nor widely enough available to fulfill global needs. In addition their potential usefulness against newly emergent strains is not known. Efforts are needed to develop novel agents against influenza virus, including broad-spectrum agents. Identification of small molecules that inhibit NS1 function either directly or by interfering with specific cellular pathways may be a key to increasing our defense against the virus.
We have miniaturized and optimized a cell based assay in which NS1 from influenza A is expressed in the budding yeast S. cerevisiae. NS1 is a multi-functional protein that counters the host innate immune response and facilitates viral versus cellular gene expression. Expression of NS1 causes a pronounced slow growth phenotype in yeast due to its intrinsic molecular activities. Small molecules that suppress the slow growth phenotype can be identified by a straightforward growth recovery assay using optical density (OD) as the measurement. The same yeast strain not expressing NS1 was used as positive control in the yeast growth recovery assay.
Hits resulting from the primary screen and other follow-up screens, were tested in two concentrations in this viral replication assay.
NIH Chemical Genomics Center [NCGC]
NIH Molecular Libraries Probe Centers Network [MLPCN]
Assay Submitter (PI): Daniel Engel, University of Virgina
Cell monolayers were infected at an m.o.i. of 0.1 for 48 h in the presence or absence of the compound, which was added at the beginning of infection. Virus titres were determined by TCID50 analysis (Reed, L. J. & Muench, H. (1938). A simple method of estimating fifty per cent endpoints. Am J Epidemiol 27, 493-497)

Q: Which viral titer (log10 TCID50) does the source give for `COc1cccc(-n2nc(C)c3c(-c4ccc(O)c(OC)c4)ccnc32)c1` here?
A: 9 (active)

Q: Which viral titer (log10 TCID50) does the source give for `COc1cc(-c2c(C#N)c(N)nc3c2c(C)nn3-c2ccc(F)cc2)ccc1O` here?
A: 6 (active)

Q: With `COc1cc(-c2ccnc3c2c(C)nn3-c2ccc(F)cc2)ccc1O` as the compound, how does the viral titer (log10 TCID50) read?
A: 8.68 (active)

Q: With `Cc1nn(-c2ccc(F)cc2)c2nc(N)c(C#N)c(-c3ccc(O)c(O)c3)c12` as the compound, how does the viral titer (log10 TCID50) read?
A: 7.66 (active)

Q: Which viral titer (log10 TCID50) does the source give for `COc1ccc(-c2ccnc3c2c(C)nn3-c2ccc(F)cc2)cc1` here?
A: 8.33 (active)

Q: Which viral titer (log10 TCID50) does the source give for `COc1cc(-c2ccnc3c2c(C)nn3-c2cccc(F)c2)ccc1O` here?
A: 9 (active)

Q: For `COc1cc(-c2c(C#N)c(N)nc3c2c(C)nn3-c2ccc(Cl)cc2)cc(OC)c1OC`, which viral titer (log10 TCID50) is on record?
A: 9 (active)

Q: Which viral titer (log10 TCID50) does the source give for `COc1ccc(-c2c3c(C)nn(-c4ccccc4)c3nc3[nH]c(=O)[nH]c(=O)c23)cc1O` here?
A: 8.66 (active)

Q: With `CCOc1cc(-c2c(C#N)c(=O)[nH]c3c2c(C)nn3-c2ccc(F)cc2)ccc1O` as the compound, how does the viral titer (log10 TCID50) read?
A: 8.66 (active)

Q: For `COc1cc(-c2c(C#N)c(N)nc3c2c(C)nn3-c2ccc(C)c(C)c2)cc(OC)c1OC`, which viral titer (log10 TCID50) is on record?
A: 9 (active)

same assay, conditions: Influenza virus replication in cells, viral titer, at 5 µM, stronger effect = lower value

Q: For `COc1cccc(-n2nc(C)c3c(-c4ccc(O)c(OC)c4)ccnc32)c1`, which viral titer (log10 TCID50) is on record?
A: 9

Q: Which viral titer (log10 TCID50) does the source give for `COc1cc(-c2c(C#N)c(N)nc3c2c(C)nn3-c2ccc(F)cc2)ccc1O` here?
A: 7.66

Q: Which viral titer (log10 TCID50) does the source give for `COc1cc(-c2ccnc3c2c(C)nn3-c2ccc(F)cc2)ccc1O` here?
A: 8.88

Q: Which viral titer (log10 TCID50) does the source give for `Cc1nn(-c2ccc(F)cc2)c2nc(N)c(C#N)c(-c3ccc(O)c(O)c3)c12` here?
A: 8.5

Q: For `COc1ccc(-c2ccnc3c2c(C)nn3-c2ccc(F)cc2)cc1`, which viral titer (log10 TCID50) is on record?
A: 9

Q: For `COc1cc(-c2ccnc3c2c(C)nn3-c2cccc(F)c2)ccc1O`, which viral titer (log10 TCID50) is on record?
A: 9

Q: With `COc1cc(-c2c(C#N)c(N)nc3c2c(C)nn3-c2ccc(Cl)cc2)cc(OC)c1OC` as the compound, how does the viral titer (log10 TCID50) read?
A: 9

Q: Which viral titer (log10 TCID50) does the source give for `COc1ccc(-c2c3c(C)nn(-c4ccccc4)c3nc3[nH]c(=O)[nH]c(=O)c23)cc1O` here?
A: 8.66

Q: With `CCOc1cc(-c2c(C#N)c(=O)[nH]c3c2c(C)nn3-c2ccc(F)cc2)ccc1O` as the compound, how does the viral titer (log10 TCID50) read?
A: 9

Q: With `COc1cc(-c2c(C#N)c(N)nc3c2c(C)nn3-c2ccc(C)c(C)c2)cc(OC)c1OC` as the compound, how does the viral titer (log10 TCID50) read?
A: 9

Reference: PubChem BioAssay AID602454 (National Center for Advancing Translational Sciences (NCATS), 2012)
